{"source": "PubChem BioAssay (Tox21)", "note": "Several values for one entry are separate records, joined by “and”; a condition that tells them apart may be missing. Identical values can stand only once. Records with an inconclusive call do not appear. Where a call stands in place of a potency, no number is given. The source holds several records for some structures; these can differ, active in one and inactive in another. Activity calls are given as the source filed them. Calls follow the shape of the dose curve; as a rule, active = well fitted cell-killing curve with a large enough effect in the repeat runs; inconclusive = weak or mixed curves, or effect the other way; inactive = flat fitted curve, though single readings scatter. Potency is read from the fitted curve at half-maximal effect.", "data": [{"assay": "qHTS assay to identify small molecule agonists of the estrogen receptor beta (ER-beta) signaling pathway - cell viability counter screen (AID 1259380); also: nearly all actives have a fitted effect of over 30% in size", "settings": "ER-beta-bla HEK293T viability, CellTiter-Glo luminescence, 16 h; series mostly up to 92.4 µM", "source_text": "National Center for Advancing Translational Sciences [NCATS]\nNIH Chemical Genomics Center [NCGC]\nU.S. Environmental Protection Agency [EPA]\nNational Institutes of Environmental Health Sciences [NIEHS]\nNational Toxicology Program [NTP]\nU.S. Food and Drug Administration [FDA]\nEstrogen receptor (ER), a nuclear hormone receptor, plays an important role in development, metabolic homeostasis and reproduction. Two subtypes of ER, ER-alpha and ER-beta, have similar expression patterns with some uniqueness in both types. Endocrine disrupting chemicals (EDCs) and their interactions with steroid hormone receptors like ER causes disruption of normal endocrine function. To identify the compounds that activate ER signaling, an ER beta-UAS-bla GripTite cell line (Life Technologies, Madison, WI, USA) containing a beta-lactamase reporter gene under the control of an UAS response element was used to screen Tox21 10K compound library. The cytotoxicity of the Tox21 compound library against the ER-beta-bla cell line was tested in parallel by measuring the cell viability using CellTiter-Glo assay in the same wells.\nTox21 Assay Protocol Summary:\nER-beta-UAS-bla HEK293T cells were dispensed at 2,000 cells/5 uL of assay medium containing 2% charcoal stripped FBS per well into black wall/clear-bottom 1536-well plates using a Multidrop Combi (ThermoFisher Scientific, Waltham, MA) dispenser. After the assay plates were incubated at a 37C and 5% CO2 for 6 hr, 23 nL of compounds dissolved in DMSO, positive controls or DMSO only was transferred to the assay plate by a Pintool station (Kalypsys, San Diego, CA). The plates were incubated at 37C and 5% CO2 for 16 hr. Then 1 uL of LiveBLAzerTM B/G FRET substrate was added using a BioRAPTR FRD (Flying Reagent Dispenser, Aurora Discovery, San Diego, CA) and then the plates were incubated at room temperature for 2 hours, and fluorescence intensity was measured by an Envision plate reader (PerkinElmer, Shelton, CT). For cell viability readout that measures cytotoxicity, 4 uL/well of CellTiter-Glo reagent was added into the assay plates using a FRD. After 30 min incubation at room temperature, the luminescence intensity in the plates was measured using a ViewLux (PerkinElmer) plate reader.", "values": [{"compound": "OC[C@H]1O[C@H](O[C@]2(CCl)O[C@H](CCl)[C@@H](O)[C@@H]2O)[C@H](O)[C@@H](O)[C@H]1Cl", "Potency": "inactive"}, {"compound": "CN(C)CCOC(C)(c1ccccc1)c1ccccn1", "note": "(stereo not given)", "Potency": "inactive"}, {"compound": "CCCCCCCC(=O)OCC(COC(=O)CCCCCCC)OC(=O)CCCCCCC", "Potency": "inactive"}, {"compound": "Oc1ccccc1", "Potency": "inactive"}, {"compound": "O=C(O)c1ccccc1", "Potency": "inactive"}, {"compound": "C/C=C/C=C/C(=O)O", "activity change, negative = cytotoxicity": "-4.84% [at 8.39 µM] (inactive)"}, {"compound": "CCCCC(CC)C(=O)O", "note": "(stereo not given)", "Potency": "inactive"}, {"compound": "Cc1c(C(=O)O)c(O)cc2c1C(=O)c1c(O)c([C@@H]3O[C@H](CO)[C@@H](O)[C@H](O)[C@H]3O)c(O)c(O)c1C2=O", "Potency": "inactive"}, {"compound": "CN1[C@@H]2CC(OC(=O)[C@H](CO)c3ccccc3)C[C@H]1[C@@H]1O[C@@H]12", "note": "(stereo not given in full)", "Potency": "inactive"}, {"compound": "CCc1nc(N)nc(N)c1-c1ccc(Cl)cc1", "Potency": "21.7 µM (active) and 18.8 µM (active)"}, {"compound": "Cc1cn([C@H]2C=C[C@@H](CO)O2)c(=O)[nH]c1=O", "Potency": "inactive"}, {"compound": "O=C1c2c(O)cccc2Cc2cccc(O)c21", "Potency": "inactive"}, {"compound": "O=c1[nH]cnc2c1ncn2[C@H]1CC[C@@H](CO)O1", "Potency": "inactive"}, {"compound": "CN(N=O)C(=O)N[C@@H]1[C@@H](O)[C@H](O)[C@@H](CO)O[C@@H]1O", "Potency": "inactive"}, {"compound": "CN1CCc2cccc3c2[C@H]1Cc1ccc(O)c(O)c1-3", "Potency": "55 µM (active) and 20.4 µM (active)"}, {"compound": "O=CC(=O)c1ccccc1", "Potency": "inactive"}, {"compound": "Cc1ccc(S(=O)(=O)O)cc1", "Potency": "inactive"}, {"compound": "CC(C)C(=O)Nc1ccc([N+](=O)[O-])c(C(F)(F)F)c1", "Potency": "inactive and 24.3 µM (active)"}, {"compound": "CC(O)(P(=O)(O)O)P(=O)(O)O", "Potency": "inactive"}, {"compound": "O=C1OC2(c3ccccc31)c1cc(Br)c(O)c(Br)c1Oc1c2cc(Br)c(O)c1Br", "Potency": "inactive"}, {"compound": "Cc1cc(C)nc(NS(=O)(=O)c2ccc(N)cc2)n1", "Potency": "inactive"}, {"compound": "CC12CCC(CC1)C(C)(C)O2", "Potency": "inactive"}, {"compound": "C=C(C)C(=O)OCC(C)O", "note": "(stereo not given)", "Potency": "inactive"}, {"compound": "CCN(CC)C(=O)c1cccc(C)c1", "Potency": "inactive"}, {"compound": "CCCCCCCCCCCC[N+](C)(C)Cc1ccccc1", "Potency": "30 µM (active) and 29.7 µM (active) and 10.6 µM (active)"}, {"compound": "NC(CO)(CO)CO", "Potency": "inactive"}, {"compound": "CC(=O)CC(c1ccccc1)c1c(O)c2ccccc2oc1=O", "note": "(stereo not given)", "Potency": "inactive"}, {"compound": "O=S1(=O)OC(c2ccc(O)cc2)(c2ccc(O)cc2)c2ccccc21", "Potency": "inactive"}, {"compound": "CC/C(=C(\\c1ccccc1)c1ccc(OCCN(C)C)cc1)c1ccccc1", "Potency": "24.5 µM (active) [middle of 5 runs]"}, {"compound": "NC1CCCCC1", "Potency": "inactive"}, {"compound": "Nc1ccc2c(c1)CN1C(=O)c3ccccc3C1=N2", "Potency": "5.8 µM (active)"}, {"compound": "Cc1ncc([N+](=O)[O-])n1C", "Potency": "inactive"}, {"compound": "CC(=O)Nc1c(I)c(NC(C)=O)c(I)c(C(=O)O)c1I", "Potency": "inactive"}, {"compound": "COc1ccc(OC(F)(F)F)cc1CN[C@H]1CCCN[C@H]1c1ccccc1", "Potency": "34.4 µM (active)"}, {"compound": "CC(C)NCC(O)c1ccc(O)c(O)c1", "note": "(stereo not given)", "Potency": "inactive"}, {"compound": "NS(=O)(=O)c1cc2c(cc1Cl)NCNS2(=O)=O", "Potency": "inactive"}, {"compound": "O=C1O[C@H]([C@@H](O)CO)C(O)=C1O", "Potency": "inactive"}, {"compound": "CCN(Cc1c(F)cccc1Cl)c1c([N+](=O)[O-])cc(C(F)(F)F)cc1[N+](=O)[O-]", "Potency": "30.6 µM (active)"}, {"compound": "COc1ccc(CN(CCN(C)C)c2ccccn2)cc1", "Potency": "50.2 µM (active) and inactive"}, {"compound": "CN[C@H]1CC[C@@H](c2ccc(Cl)c(Cl)c2)c2ccccc21", "Potency": "29.8 µM (active)"}]}]}
